Bioassay records (PubChem BioAssay)
A selection: hits, their analogues and other compounds. The true share with any hit is near 5.5%.
Coupling enz – counter-screen for Giardia aldolase inhibitors: coupling enzyme system; coupling enzyme system counterscreen, AmpLite Red fluorescence; activity change, negative = inhibition, % at 58.2 µM, hits read low; actives 0.67% (n = 290,000); in the data active = activity change below about -30%
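Activity here indicates interference with the coupling reaction, not aldolase inhibition. Compounds at 57.5 uM final met coupling enzymes for 10 min at RT; substrate and AmpLite Red detection followed, with a 525/598 nm fluorescence read after 20 min.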
ELG1 DNA repair – inhibitors of ELG1-dependent DNA repair in HEK293T cells; HEK293T ELG1-luciferase reporter, luminescence, 16 h; DNA damage induced by 5-fluorouridine; Potency, µM (titrated, usually from 46.1 µM), for inactives: top-dose activity change, negative = inhibition, usual class: inhibitors; actives 2.3% (n = 330,000); AID 504467; also: potency is read from the fitted curve at half-maximal effect; nearly all actives have a fitted effect of over 55% in size
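Overnight (16 hr) co-exposure of 2,000 cells/well to 5-fluorouridine and compound at 37 °C preceded detection. Luciferase was quantified via ONE-Glo luminescence; loss of signal denotes inhibition.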
Sfp PPTase inh – blocks B. subtilis Sfp PPTase activity; Q9F4F7; Biochemical Sfp PPTase activity, qHTS; Potency, µM, without a hit: largest response in the series, negative = inhibition, most hits filed as inhibitors; actives 3.5% (n = 310,000);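 also: the enzyme is Sfp with the accession as filed and its product quenches rhodamine fluorescence; potency is read from the fitted curve at half-maximal effect; 0% = enzyme reaction without inhibitor and -100% = no enzyme wells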
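Fluorescence-quenching assay with 15 nM Sfp, 5 uM rhodamine-CoA and 12.5 uM BHQ-2-labelled ybbR peptide in pH 7.6 Hepes/MgCl2 buffer. Enzyme was pre-incubated with compound for 15 min at room temperature. Rate was taken from the 30-min fluorescence change (525/598 nm).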
Giardia killer – kills Giardia lamblia | activity change, % at 7.66 µM, hits read low | actives 0.15% (n = 340,000) | Giardia lamblia trophozoite viability; in the data active = activity change below about -80%; inconclusive = between about -30% and that limit;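 also: parasites exposed to compound for two days anaerobically before the ATP read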
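Trophozoite viability was measured as ATP-dependent luminescence, read 15-30 min after reagent addition. Before that, parasites at 100 cells/well were exposed to compounds for 48 h, anaerobically, at 37 deg C.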
* = called active by the depositor; ! = repeats disagree. Unless noted, calls follow the shape of the dose curve; as a rule, active = well fitted curve in the direction sought with a large enough effect; inconclusive = small, poorly fitted or top-dose-only effect, or another doubt; inactive = no such curve, though single readings can be large; an effect the other way counts as inactive or inconclusive. Unless noted, % is scaled to controls: 0 for no effect and ±100 for the full control effect.

How did N=c1c(S(=O)(=O)c2ccc(Cl)cc2)cc2c(=O)n3ccccc3nc2n1CCc1ccccc1 do in these assays?
ELG1 DNA repair: 0.7%; Sfp PPTase inh: 25.1µM*

Results for Cc1cccc(/C=N/NC(=O)c2ccc(F)cc2)n1 ?
Coupling enz: -0.4; ELG1 DNA repair: inconclusive; Sfp PPTase inh: 39.8µM*; Giardia killer: 17.0

How did C=CCc1c(C)nc(SC)nc1Nc1ccc(C(=O)O)cc1 do in these assays?
Coupling enz: 13.2; ELG1 DNA repair: inconclusive; Sfp PPTase inh: 16.7%; Giardia killer: -11.9

Results for CCCCCC(=O)NNC(=S)NC(C)=O ?
Coupling enz: 1.6; ELG1 DNA repair: -2.4%; Sfp PPTase inh: 79.4µM*; Giardia killer: -3.1

How did O=C(N/N=C\c1ccc([N+](=O)[O-])o1)C1COc2ccccc2O1 (stereo not given) do in these assays?
Coupling enz: 2.0; ELG1 DNA repair: 0.8%; Sfp PPTase inh: -1.4%; Giardia killer: -82.4*

How did Oc1ccc(C(=S)N2CCN(c3cccc(Cl)c3)CC2)cc1 do in these assays?
Coupling enz: 7.1; ELG1 DNA repair: -2.8%; Sfp PPTase inh: 15.8µM*; Giardia killer: 17.5

Results for Cc1nc2sc(C(c3ccco3)N3CCN(c4ccccc4F)CC3)c(O)n2n1 (stereo not given) ?
Coupling enz: 0.2; ELG1 DNA repair: 2.9%; Sfp PPTase inh: -9.1%; Giardia killer: 4.2

How did CC(C)CCN1C(=O)c2ccc(C(=O)Nc3ccc(Br)cc3C(=O)O)cc2C1=O do in these assays?
Coupling enz: 3.9; ELG1 DNA repair: -2.8%; Sfp PPTase inh: -7.3%; Giardia killer: -4.4

How did COc1ccccc1NS(=O)(=O)c1cc(NC(=O)c2cccnc2)ccc1N1CCCCC1 do in these assays?
ELG1 DNA repair: 18.3µM*; Giardia killer: -6.5

How did Cc1c(Cl)cccc1NC(=S)Nn1cnnc1 do in these assays?
Coupling enz: 4.8; ELG1 DNA repair: -4.7%; Sfp PPTase inh: 22.4µM*; Giardia killer: -6.7

Results for O=C(CN1C(=O)NC2(CCc3ccccc32)C1=O)NCc1ccc(Cl)cc1 (stereo not given) ?
ELG1 DNA repair: -1.5%; Giardia killer: -7.0

How did Cc1cc(C)nc(SCCC(=O)N(C)C)n1 do in these assays?
Coupling enz: 0.9; ELG1 DNA repair: inconclusive; Sfp PPTase inh: 50.1µM*; Giardia killer: 1.2

How did N#Cc1c(-c2ccc(F)cc2)cc(-c2ccccc2)nc1SCC(=O)NCC(=O)O do in these assays?
Coupling enz: 14.2; ELG1 DNA repair: 11.2%; Sfp PPTase inh: 2.24µM*; Giardia killer: 6.2

What do the screens show for `O=C(CCSc1ccc(Cl)cc1)c1ccco1`?
Coupling enz: 1.6; ELG1 DNA repair: -9.2%; Sfp PPTase inh: 7.9%; Giardia killer: 33.5

What do the screens show for `COc1ccc(-c2cc(C(=O)OC(C)C(=O)Nc3c(C)n(C)n(-c4ccccc4)c3=O)c3ccccc3n2)cc1` (stereo not given)?
Coupling enz: 0.1; ELG1 DNA repair: 14.6µM*; Sfp PPTase inh: 13.4%; Giardia killer: 4.2

How did COc1cccc(C(=O)N2CCN(Cc3ccccn3)CC2)c1 do in these assays?
Coupling enz: -3.1; ELG1 DNA repair: 10.0%; Sfp PPTase inh: 44.7µM*; Giardia killer: -6.2

Results for CN(C)c1nc(N)c2ncc(=S)[nH]c2n1 ?
Coupling enz: -0.7; ELG1 DNA repair: 4.3%; Sfp PPTase inh: 50.1µM*; Giardia killer: 11.9

What do the screens show for `CCC1C(c2ccccc2)=CCC(C(=O)O)C1C` (stereo not given)?
Giardia killer: 26.9

How did C/C(=N\Nc1ccc(Cl)c(C(=O)O)c1)c1ccc(N2CCOCC2)cc1 do in these assays?
Coupling enz: -1.2; ELG1 DNA repair: inconclusive; Sfp PPTase inh: -3.4%; Giardia killer: 24.0

What do the screens show for `CC(=O)Nc1cccc(C(=O)N2CCN(Cc3ccccc3)CC2)c1`?
Coupling enz: 5.0; ELG1 DNA repair: -1.1%; Sfp PPTase inh: inconclusive; Giardia killer: 29.9

Results for Cc1ccsc1C1C2=C(CCCC2=O)Nc2ncnn21 (stereo not given) ?
Coupling enz: -30.5*; ELG1 DNA repair: 3.6%; Sfp PPTase inh: 1.7%; Giardia killer: -8.2

What do the screens show for `CC(C)(C)c1ccc(C(=S)N2CCN(c3ccccc3)CC2)cc1`?
Coupling enz: -0.1; ELG1 DNA repair: 2.3%; Sfp PPTase inh: 50.1µM*; Giardia killer: -13.9

What do the screens show for `CCn1c(SCC(=O)OC)nc2sc3c(c2c1=O)CCC3`?
Coupling enz: 0.9; ELG1 DNA repair: -0.1%; Sfp PPTase inh: 5.9%; Giardia killer: 6.8

Results for Cc1c(NC(=O)C(C)OC(=O)c2cc(-c3cccc4ccccc34)nc3ccccc23)c(=O)n(-c2ccccc2)n1C (stereo not given) ?
Coupling enz: 0.5; ELG1 DNA repair: inconclusive; Sfp PPTase inh: 0.4%; Giardia killer: 23.4
